{"source": "PubChem BioAssay AID624330", "about": "(Southern Research Specialized Biocontainment Screening …, 2012)", "note": "In all, about 340,000 compounds went through this assay and about 2,100 (0.62%) were called active.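 Rule for the calls: active = first-screen hits whose inhibition reached a set limit at any dose in the follow-up dose series; inconclusive = inhibition above the set first-screen limit but never retested; inactive = the rest.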 The list is a sample of the results. Measured potencies and affinities stand elsewhere.", "data": [{"target": "Rac GTPase-activating protein 1 (Homo sapiens) (UniProt Q9H0H5)", "sequence (Q9H0H5 whole entry, looked up)": "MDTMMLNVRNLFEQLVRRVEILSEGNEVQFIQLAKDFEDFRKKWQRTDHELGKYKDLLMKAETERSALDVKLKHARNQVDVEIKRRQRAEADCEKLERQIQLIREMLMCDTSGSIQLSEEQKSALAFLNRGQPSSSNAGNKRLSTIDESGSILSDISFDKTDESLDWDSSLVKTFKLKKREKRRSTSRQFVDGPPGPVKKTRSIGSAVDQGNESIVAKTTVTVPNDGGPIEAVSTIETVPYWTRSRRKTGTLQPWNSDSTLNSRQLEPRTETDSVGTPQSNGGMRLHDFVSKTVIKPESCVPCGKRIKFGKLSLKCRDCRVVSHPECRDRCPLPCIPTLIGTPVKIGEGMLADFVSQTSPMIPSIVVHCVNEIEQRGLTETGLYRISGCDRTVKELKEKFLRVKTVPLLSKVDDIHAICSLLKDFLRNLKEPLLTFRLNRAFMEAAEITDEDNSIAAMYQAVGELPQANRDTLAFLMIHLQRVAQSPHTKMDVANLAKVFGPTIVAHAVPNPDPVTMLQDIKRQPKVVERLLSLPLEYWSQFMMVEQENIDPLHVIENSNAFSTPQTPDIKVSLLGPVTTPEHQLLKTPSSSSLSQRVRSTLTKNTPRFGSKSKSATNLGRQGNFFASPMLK", "assay": "MgcRacGAP GTPase-activating activity inhibitors, confirmation, biochemical, ADP Hunter fluorescence, primary and confirmatory (AID 624330);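 note: fluorescence reports GDP produced by GAP-driven GTP hydrolysis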", "conditions": "MgcRacGAP-stimulated Rac1 GTP hydrolysis, at 30 µM, stronger effect = higher value, GST-tagged Rac1 F28L mutant substrate", "values": [{"smiles": "CCOCCCNC(=O)CCc1nnc2n(CCC(C)C)c(=O)c3ccccc3n12", "inhibition": "7.91% (inactive)"}, {"smiles": "Cc1ccccc1-n1c(=O)c2ccccc2n2c(=O)[nH]nc12", "inhibition": "3.11% (inactive)"}, {"smiles": "Cc1nnc2n(-c3ccccc3)c(=O)c3ccccc3n12", "inhibition": "9.66% (inactive)"}, {"smiles": "CCCCCn1c(=O)c2ccccc2n2c(CCl)nnc12", "inhibition": "1.94% (inactive)"}, {"smiles": "Cc1ccccc1-n1c(=O)c2ccccc2n2cnnc12", "inhibition": "2.97% (inactive)"}, {"smiles": "Cn1c(=O)c2ccccc2n2c(CCl)nnc12", "inhibition": "-0.09% (inactive)"}, {"smiles": "CN1CCN(C(=O)/C(=C/c2ccco2)NC(=O)c2ccccc2)CC1", "inhibition": "3.42% (inactive)"}, {"smiles": "CC1CCCCN1C(=O)NC1CC(=O)N(c2ccc3c(c2)OCCO3)C1", "note": "(stereo not given)", "inhibition": "4.77% (inactive)"}, {"smiles": "CCCOc1ccc(C(=O)ON=C2CCN(C)CC2)cc1", "inhibition": "5.39% (inactive)"}, {"smiles": "Cc1ccc(-c2csc3ncnc(N4CCN(Cc5ccccc5)CC4)c23)cc1", "inhibition": "4.03% (inactive)"}, {"smiles": "O=C(CN1C(=O)NC2(CCOc3ccccc32)C1=O)c1ccc[nH]1", "note": "(stereo not given)", "inhibition": "-0.33% (inactive)"}, {"smiles": "COc1ccccc1CNc1nc2nc(C)c(Cl)c(=O)n2[nH]1", "inhibition": "3.76% (inactive)"}, {"smiles": "Cc1nc2sc(C(c3cccs3)N3CCN(C(=O)c4ccco4)CC3)c(O)n2n1", "note": "(stereo not given)", "inhibition": "1.66% (inactive)"}, {"smiles": "CCc1cc(/C(Cc2ccc3ccccc3n2)=N\\O)c(O)cc1O", "inhibition": "22.8% (inactive)"}, {"smiles": "CCc1cc(C(=O)Cc2ccccn2)c(O)cc1O", "inhibition": "-7.09% (inactive)"}, {"smiles": "CCc1cc(/C(Cc2ccccn2)=N\\Nc2ccccc2)c(O)cc1O", "inhibition": "5.83% (inactive)"}, {"smiles": "Cc1cc(O)cc(O)c1C(=O)Cc1cscn1", "inhibition": "7.26% (inactive)"}, {"smiles": "CCc1cc2c(=O)c(-c3cscn3)coc2cc1O", "inhibition": "-2.61% (inactive)"}, {"smiles": "Cc1cc(O)c(C(=O)Cc2csc(C)n2)c(O)c1", "inhibition": "1.16% (inactive)"}, {"smiles": "CCOC(=O)N1CCC(=NNC(=O)NC2CCCCC2)CC1", "inhibition": "-0.13% (inactive)"}, {"smiles": "Cn1c(=O)n(C)c2cc(/C=N/N=C3/NC(=O)C(CC(=O)O)S3)ccc21", "note": "(stereo not given)", "inhibition": "11.1% (inactive)"}, {"smiles": "Nn1c(SCC(=O)NCC2CCCO2)nnc1-c1cc(Cl)ccc1Cl", "note": "(stereo not given)", "inhibition": "5.2% (inactive)"}, {"smiles": "COc1ccccc1OCC(=O)NNC(=O)CSC(=S)N1CCCC1", "inhibition": "8.8% (inactive)"}, {"smiles": "CC(C)C(NC(=O)CNC(=O)OC(C)(C)C)C(=O)NCc1ccc(Cl)cc1", "note": "(stereo not given)", "inhibition": "4.12% (inactive)"}, {"smiles": "CCOc1ccc(OCCN2CCCCC2)cc1", "inhibition": "19.4% (inactive)"}, {"smiles": "CCN1CCN(CCOCCOc2ccccc2)CC1", "inhibition": "28.1% (inactive)"}, {"smiles": "c1ccc(COc2ccc(OCCCN3CCCC3)cc2)cc1", "inhibition": "15.1% (inactive)"}, {"smiles": "COc1ccc(OCCOCCN2CCc3ccccc3C2)cc1", "inhibition": "28.9% (inactive)"}, {"smiles": "c1ccc(OCCCCN2CCCCC2)cc1", "inhibition": "12.9% (inactive)"}, {"smiles": "COc1ccc(OCCOCCN2CCOCC2)cc1", "inhibition": "12.8% (inactive)"}, {"smiles": "CN1CCN(CCOc2ccc(Cc3ccccc3)cc2)CC1", "inhibition": "10.6% (inactive)"}, {"smiles": "CCOc1cccc(OCCOCCN2CCCC2)c1", "inhibition": "25% (inactive)"}, {"smiles": "CC(Sc1nnc(-c2ccccc2F)n1C)C(=O)NC1CCCCC1", "note": "(stereo not given)", "inhibition": "6.18% (inactive)"}, {"smiles": "CCOC(=O)c1c(C)sc(Sc2ccc(Cl)cc2[N+](=O)[O-])c1OC", "inhibition": "4.34% (inactive)"}, {"smiles": "Cc1ccnc(SC2CC(=O)N(c3ccc(F)cc3)C2=O)n1", "note": "(stereo not given)", "inhibition": "1.56% (inactive)"}, {"smiles": "C(=N\\N=C\\c1ccccn1)/c1ccccn1", "inhibition": "3.13% (inactive)"}, {"smiles": "COc1ccc(CN(C)C(=O)[C@H](Cc2ccccc2)NC(=O)c2ccco2)c(OC)c1", "inhibition": "0.3% (inactive)"}, {"smiles": "COCCCNC(=O)CC1C[C@H](C(=O)N2CCOCC2)[C@@]2(C)c3[nH]c4ccc(OC)cc4c3CCN2C1=O", "note": "(stereo not given in full)", "inhibition": "8.55% (inactive)"}, {"smiles": "Cc1ccccc1N(CC(=O)N/N=C/c1cc(Br)c(C)o1)S(C)(=O)=O", "inhibition": "4.93% (inactive)"}, {"smiles": "O=S(=O)(NCCN1CCOCC1)c1ccc2c(c1)OCCO2", "inhibition": "3.86% (inactive)"}, {"smiles": "C/C(=N\\NC(=O)C1(C)CC1(Br)Br)c1cccc(NC(=O)c2ccc(C)o2)c1", "note": "(stereo not given)", "inhibition": "5.18% (inactive)"}, {"smiles": "O=C(C1=NN[C@@H]2C(=O)N(Cc3ccccc3)C(=O)[C@H]12)c1ccc([N+](=O)[O-])cc1", "inhibition": "14.7% (inactive)"}, {"smiles": "COc1ccc(/C=C2\\SC(N3CCc4ccccc4C3)=NC2=O)cc1OC", "inhibition": "10.4% (inactive)"}, {"smiles": "O=C(CCC(=O)c1cccs1)NCC(c1ccc(F)cc1)N1CCOCC1", "note": "(stereo not given)", "inhibition": "4.84% (inactive)"}, {"smiles": "Cc1cccc(N2CCN(C(=O)c3ccc4c(c3)c(C)c(C)n4C)CC2C)c1", "note": "(stereo not given)", "inhibition": "-37% (inactive)"}, {"smiles": "Cc1nn(CC(O)CN2c3ccccc3Sc3ccccc32)c(C)c1Br", "note": "(stereo not given)", "inhibition": "7.34% (inactive)"}, {"smiles": "Cc1cc(C)n(CC(=O)N2c3ccccc3Sc3ccccc32)n1", "inhibition": "4.56% (inactive)"}, {"smiles": "COc1ccc(NCc2ccc([N+](=O)[O-])s2)cc1", "inhibition": "23.5% (inactive)"}, {"smiles": "COc1ccccc1NCc1ccc([N+](=O)[O-])s1", "inhibition": "15.3% (inactive)"}, {"smiles": "Cc1ccc(Sc2ccc(N)cc2C#N)cc1", "inhibition": "4.36% (inactive)"}, {"smiles": "COC(=O)c1ccc(Sc2ccc(C)cc2)c(N)c1", "inhibition": "9.92% (inactive)"}, {"smiles": "NC(=S)c1ccc(OCCCc2ccccc2)cc1", "inhibition": "8.89% (inactive)"}, {"smiles": "Nc1ccc(C(=O)OCCc2ccccc2)cc1", "inhibition": "6.65% (inactive)"}, {"smiles": "CC(=O)NC(Cc1ccc(C(C)C)cc1)C(=O)NC1CCN(c2nc(C)cc(C)n2)CC1", "note": "(stereo not given)", "inhibition": "7.86% (inactive)"}, {"smiles": "CC(c1ccc2ccccc2c1)c1ccccc1C(=O)O", "note": "(stereo not given)", "inhibition": "5.25% (inactive)"}, {"smiles": "N#C/C(=C\\c1ccc(N2CCOCC2)cc1)c1ccccc1", "inhibition": "-4.89% (inactive)"}, {"smiles": "N#C/C(=C/c1ccc(N2CCCCCC2)o1)c1ccc(Cl)cc1", "inhibition": "38.4% (inactive)"}, {"smiles": "N#C/C(=C/c1ccc(N2CCOCC2)o1)c1ccc(Cl)cc1", "inhibition": "41.4% (inactive)"}, {"smiles": "N#C/C(=C/c1ccc(N2CCOCC2)o1)c1ccc(Br)cc1", "inhibition": "27% (inactive)"}, {"smiles": "CCN(CC)c1ccc(C=C2C(=O)OC3(CCCCC3)OC2=O)cc1", "inhibition": "4.11% (inactive)"}, {"smiles": "CN(C)c1ccc(C=C2SC(=S)N(Cc3ccco3)C2=O)cc1", "inhibition": "9.1% (inactive)"}, {"smiles": "COC(=O)C1=C(C)N(Cc2ccco2)C(=O)/C1=C\\c1ccc(N(C)C)cc1", "inhibition": "1.57% (inactive)"}, {"smiles": "CCN(CC)c1ccc(C=C2C(=O)OC3(CCCC3)OC2=O)cc1", "inhibition": "14.2% (inactive)"}, {"smiles": "O=C1c2ccccc2C(=O)N1Cc1ccco1", "inhibition": "8.18% (inactive)"}, {"smiles": "O=C1c2cccc3cccc(c23)C(=O)N1Cc1ccco1", "inhibition": "6.44% (inactive)"}]}]}
